Measured values reported in ChEMBL document CHEMBL3988442, “University of Dundee, Small-Polar-MMV Screening Library” (2021).
In all, about 48,000 compounds went through this assay and about 13,000 (27%) showed an effect of 50% or more. The list shows a part of the results.

These compounds were tested on Wolbachia pipientis (assay: Anti-Wolbachia Cell-Based Screen). Conditions: 5 µM.
Format: functional
Design: scale not given: in the data most compounds retested in dose-response had high values

Question: For `Cc1cnn(CCNCC(=O)NC2(C#N)CCCC2)c1`, which “Percent Effect” value is on record?
Answer: The value was 1.433%.

Question: How did the “Percent Effect” value turn out when `Cc1ccc(C(=O)Nc2nnc(C3CC3)s2)c(-n2cnnn2)c1C` was run?
Answer: Its value is 95.77%.

Question: For `Cc1cc(NC(C)C(=O)NCc2ccccc2)nc(-c2ccncc2)n1` (stereo not given), which “Percent Effect” value is on record?
Answer: The value was 6.15%.

Question: For `CCN(Cc1ccco1)C(=O)NCc1nnc2n1CCC2`, which “Percent Effect” value is on record?
Answer: The value was -0.2431%.

Question: `CN(C)c1ncc(I)c(C2CCCCN2C)n1` (stereo not given) was tested. Which “Percent Effect” value did it give?
Answer: Its value is 140.6%.

Question: For `O=C(O)C(F)(F)F.c1csc(CN2C[C@H](OCC3CCOCC3)[C@H]3COC[C@H]32)n1`, which “Percent Effect” value is on record?
Answer: Its value is 78.63%.

Question: Which “Percent Effect” value does the source give for `COC(=O)c1ccc(C(=O)NS(=O)(=O)c2cncc(Br)c2)cc1` here?
Answer: Its value is -17.99%.

Question: For `COCCOc1ccc(CNc2nc3ccccc3nc2N)cn1`, which “Percent Effect” value is on record?
Answer: The value was 162.2%.

Question: For `OC(CN1CCCCCCC1)c1ccc(F)cc1` (stereo not given), which “Percent Effect” value is on record?
Answer: Its value is -2.886%.

Question: `CCOCC(O)CN1CCN(C(=O)c2cc(Cl)ccc2F)CC1` (stereo not given) was tested. Which “Percent Effect” value did it give?
Answer: The value was 107.8%.

Question: Which “Percent Effect” value does the source give for `Cn1cccc1C(=O)N1CCN(Cc2ccncc2)c2ncccc2C1.O=C(O)C(F)(F)F.O=C(O)C(F)(F)F` here?
Answer: Its value is -28.33%.

Question: `CC(C)(C)CN(CCO)C(=O)Nc1cccc(N2CCNC2=O)c1` was tested. Which “Percent Effect” value did it give?
Answer: The value was 0.4334%.

Question: With `O=C(COCc1ccccc1)N1CCCC(n2cncn2)C1` (stereo not given) as the compound, how does the “Percent Effect” value read?
Answer: Its value is 1.365%.

Question: With `Cn1/c(=N/C(=O)CSCC(=O)Nc2nccs2)sc2ccccc21` as the compound, how does the “Percent Effect” value read?
Answer: The value was -2.902%.

Question: For `O=C(O)[C@@H]1CN(C2CCOCC2)C[C@H]1C1CC1`, which “Percent Effect” value is on record?
Answer: Its value is 12.44%.

Question: How did the “Percent Effect” value turn out when `Cc1cccc(N2CCN(S(=O)(=O)CCN)CC2)c1` was run?
Answer: The value was -3.019%.

Question: `c1cnn(Cc2ccc(CN3CCC4(CCCNC4)C3)cc2)c1` (stereo not given) was tested. Which “Percent Effect” value did it give?
Answer: Its value is 7.706%.

Question: Which “Percent Effect” value does the source give for `Cc1cc(-c2cnc(NCc3ccc4c(c3)OCO4)nc2C(C)C)on1` here?
Answer: Its value is 111.2%.

Question: `NC(=O)c1cccc(CCNCc2cccs2)c1` was tested. Which “Percent Effect” value did it give?
Answer: The value was 0.5417%.

Question: For `COc1cccc(CC2CN(C(=O)c3ccnn3C)CCO2)c1` (stereo not given), which “Percent Effect” value is on record?
Answer: The value was 14.16%.

Question: For `CCNc1cc2c(nn1)CCN(C(=O)Cc1ccc3c(c1)CCO3)C2`, which “Percent Effect” value is on record?
Answer: Its value is -18.57%.

Question: For `COc1ccc(F)c(CN2CCCC3(CCN(C(=O)CSC)C3)C2)c1` (stereo not given), which “Percent Effect” value is on record?
Answer: The value was -11.54%.

Question: With `c1ccc(-c2nccc(CNC3CCc4ncnn4C3)n2)cc1` (stereo not given) as the compound, how does the “Percent Effect” value read?
Answer: Its value is 120.1%.

Question: For `CNC(=O)C(C)(C)NC(=O)c1cc(COc2ccccc2OC)[nH]n1`, which “Percent Effect” value is on record?
Answer: The value was 6.418%.

Question: With `CCN(C(=O)CN(Cc1cccc(O)c1)C1CCC(O)CC1)C1CC1` (stereo not given) as the compound, how does the “Percent Effect” value read?
Answer: Its value is 5.971%.

Question: `Cc1ccc2c(n1)N(CCN(C)C)CCN(C(=O)c1cscn1)C2.O=C(O)C(F)(F)F.O=C(O)C(F)(F)F` was tested. Which “Percent Effect” value did it give?
Answer: The value was 28.27%.

Question: Which “Percent Effect” value does the source give for `N#CC(NC(=O)CC1CCSCC1)c1cnn(-c2ccccc2)c1` (stereo not given) here?
Answer: Its value is -2.178%.

Question: With `CC(=O)c1ccc(S(=O)(=O)Nc2cnn(C3CCOCC3)c2)cc1` as the compound, how does the “Percent Effect” value read?
Answer: Its value is 124.1%.

Question: Which “Percent Effect” value does the source give for `CNC(=O)c1ccc(C(=O)N2CCC(Nc3cccnn3)CC2)cn1` here?
Answer: Its value is 119%.

Question: Which “Percent Effect” value does the source give for `COc1cccc(S(=O)(=O)CCN2CCN(CCO)CC2)c1` here?
Answer: The value was 9.306%.
